# Laboratory results published in PubChem BioAssay (Tox21).
# Values without a mark were called inactive. Records with an inconclusive call do not appear. A call without a number means that no potency is given here. Activity calls are given as the source filed them. Unless noted, calls come from the whole dose curve; as a rule, active = well fitted curve in the direction sought with a large enough effect in the repeat runs; inconclusive = weak or mixed curves; inactive = no such curve, though single readings can be large; an effect the other way counts as inactive or inconclusive.
# Legend:
# [1] = Caspase-3/7 induction in HepG2 cells by small molecules, qHTS assay (AID 1346978); note: nearly all actives have a fitted effect of over 15% in size
# Method in brief: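 Wild-type HepG2 cells (2,000/well) were settled 5 h at 37 C, 5% CO2, then exposed to compounds in DMSO for 17 h. Caspase-3/7 activity was read by luminescence 30 min after adding Caspase-Glo 3/7 reagent at room temperature.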
# [2] = Caspase-3/7 induction in CHO-K1 cells by small molecules, qHTS cell viability counter screen (AID 1346979); note: nearly all actives have a fitted effect of over 35% in size; note: potency is the fitted concentration of half-maximal effect
# Method in brief: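 Viability readout by fluorescence (CellTiter-Fluor) on wild-type CHO-K1 cells exposed for 16hr at 37C and 5% CO2 to compounds delivered in DMSO; reagent incubated 1hr before reading.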
# [3] = Caspase-3/7 induction in HepG2 cells by small molecules, qHTS cell viability counter screen (AID 1346981); note: series mostly up to about 92 µM; nearly all actives have a fitted effect of over 30% in size
# Method in brief: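 Treatment of HepG2 cells with DMSO-delivered compounds ran 16 hr at 37 C following a 5-hr pre-incubation of 2,000 cells/well. CellTiter-Fluor fluorescence, read after 1 hr, served as the viability measure in a qHTS format.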
# [4] = biological target: Nuclear receptor subfamily 1 group I member 2 (Homo sapiens) (UniProt O75469); assay: Human pregnane X receptor (PXR) small molecule agonists, qHTS assay (AID 1346982); note: nearly all actives have a fitted effect of over 35% in size; note: potency is the fitted concentration of half-maximal effect
# Nuclear receptor subfamily 1 group I member 2 (Homo sapiens), sequence (O75469 whole entry, looked up): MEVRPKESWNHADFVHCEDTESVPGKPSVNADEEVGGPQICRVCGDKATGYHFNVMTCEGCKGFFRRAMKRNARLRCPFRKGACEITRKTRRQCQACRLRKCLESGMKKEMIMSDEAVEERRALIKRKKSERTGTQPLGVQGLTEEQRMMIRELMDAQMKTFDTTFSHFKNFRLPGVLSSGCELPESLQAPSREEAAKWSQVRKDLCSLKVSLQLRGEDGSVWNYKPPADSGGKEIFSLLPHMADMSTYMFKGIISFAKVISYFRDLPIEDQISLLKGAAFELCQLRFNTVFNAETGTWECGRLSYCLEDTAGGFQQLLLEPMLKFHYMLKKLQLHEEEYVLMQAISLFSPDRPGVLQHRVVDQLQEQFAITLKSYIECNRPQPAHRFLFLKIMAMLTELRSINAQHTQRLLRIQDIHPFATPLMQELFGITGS
# Method in brief: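 Stable HepG2 line reporting PXR-mediated CYP3A4 expression via luciferase. Treatment: 24 hr with compounds in DMSO at 37 C. Detection: ONE-Glo luminescence.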
# [5] = biological target: Acetylcholinesterase (Homo sapiens) (UniProt P22303); assay: Acetylcholinesterase (AChE) small molecule antagonists: enzyme-based qHTS assay (AID 1347397; calls by dose curve; note: nearly all actives have a fitted effect of over 55% in size; note: potency is the fitted concentration of half-maximal effect); settings: Potency: AChE enzyme activity inhibition; outcome: AChE enzyme activity inhibition
# Acetylcholinesterase (Homo sapiens), sequence (P22303 whole entry, looked up): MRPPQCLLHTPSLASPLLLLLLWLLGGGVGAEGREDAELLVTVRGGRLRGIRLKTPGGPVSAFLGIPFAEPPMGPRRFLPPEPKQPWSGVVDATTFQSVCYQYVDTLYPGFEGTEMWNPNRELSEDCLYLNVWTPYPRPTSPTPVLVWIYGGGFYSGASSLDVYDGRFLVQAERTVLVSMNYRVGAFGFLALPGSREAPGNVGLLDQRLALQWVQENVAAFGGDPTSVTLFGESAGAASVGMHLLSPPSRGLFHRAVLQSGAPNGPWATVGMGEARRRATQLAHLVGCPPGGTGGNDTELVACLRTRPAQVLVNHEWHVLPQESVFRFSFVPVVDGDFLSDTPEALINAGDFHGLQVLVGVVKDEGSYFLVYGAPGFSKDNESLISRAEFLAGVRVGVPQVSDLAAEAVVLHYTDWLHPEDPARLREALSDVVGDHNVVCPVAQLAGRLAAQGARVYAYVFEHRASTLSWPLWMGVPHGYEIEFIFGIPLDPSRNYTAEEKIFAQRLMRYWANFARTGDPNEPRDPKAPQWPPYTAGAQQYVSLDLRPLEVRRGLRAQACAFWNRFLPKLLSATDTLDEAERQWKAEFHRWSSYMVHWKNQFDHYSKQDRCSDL
# Method in brief: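 Compound or DMSO vehicle was pin-transferred onto recombinant human AChE (50 mU/mL as dispensed) and left 30 min at room temperature. Acetylthiocholine with DTNB then started the reaction, read colorimetrically 10 min later.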
# [6] = biological target: Acetylcholinesterase (Homo sapiens) (UniProt P22303); assay: Acetylcholinesterase (AChE) small molecule antagonists: fluorescence cell-based qHTS assay (AID 1347398; calls by dose curve; note: nearly all actives have a fitted effect of over 50% in size; note: potency is the fitted concentration of half-maximal effect); settings: Potency: AChE activity; outcome: AChE activity
# Method in brief: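 Using neuroblastoma SH-SY5Y cells as the enzyme source, test chemicals are preincubated 30 min at 37 C; AChE-driven acetylthiocholine cleavage is then quantified by thiocholine-dependent Thiolite Green fluorescence after 40 min at room temperature.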
# [7] = biological target: Acetylcholinesterase (Homo sapiens) (UniProt P22303); assay: Acetylcholinesterase (AChE) small molecule antagonists: enzyme-based qHTS assay with human liver microsomes (AID 1347399; calls by dose curve; note: nearly all actives have a fitted effect of over 60% in size; note: potency is the fitted concentration of half-maximal effect); settings: Potency: qHTS inhibition; outcome: qHTS inhibition
# Method in brief: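 Recombinant human AChE (50 mU/mL in the enzyme mix) and human liver microsomes (0.25 mg/mL final) were preincubated with compound and NADPH (0.25 mg/mL final) for 30 min at 37 C. Acetylthiocholine/DTNB was then added; thiocholine was read colorimetrically after 10 min at room temperature.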
# [8] = biological target: Cytochrome P450 2C19 (Homo sapiens) (UniProt P33261); assay: Cytochrome P450 Family 2 Subfamily C Member 19 (CYP2C19) small molecule antagonists: luciferase reporter qHTS assay (AID 1671197); note: nearly all actives have a fitted effect of over 65% in size; note: potency is the fitted concentration of half-maximal effect
# Cytochrome P450 2C19 (Homo sapiens), sequence (P33261 whole entry, looked up): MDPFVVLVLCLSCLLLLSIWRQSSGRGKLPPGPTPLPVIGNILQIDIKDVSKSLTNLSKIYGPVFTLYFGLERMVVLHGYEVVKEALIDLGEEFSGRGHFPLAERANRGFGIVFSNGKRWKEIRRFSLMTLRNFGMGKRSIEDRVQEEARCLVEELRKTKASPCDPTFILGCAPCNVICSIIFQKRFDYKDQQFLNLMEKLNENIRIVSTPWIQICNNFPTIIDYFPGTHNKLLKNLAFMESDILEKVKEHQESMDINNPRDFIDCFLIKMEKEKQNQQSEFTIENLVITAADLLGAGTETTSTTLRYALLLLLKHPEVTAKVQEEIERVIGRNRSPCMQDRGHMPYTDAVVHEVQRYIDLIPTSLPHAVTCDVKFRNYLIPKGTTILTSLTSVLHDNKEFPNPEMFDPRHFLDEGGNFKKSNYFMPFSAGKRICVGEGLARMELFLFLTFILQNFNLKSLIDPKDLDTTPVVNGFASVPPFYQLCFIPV
# Method in brief: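 Compounds were tested on CYP2C19 activity via proluciferin conversion to luciferin. The 37C, 1 h reaction followed NADPH addition; detection reagent stopped it.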
# [9] = biological target: Cytochrome P450 2C9 (Homo sapiens) (UniProt P11712); assay: Cytochrome P450 Family 2 Subfamily C Member 9 (CYP2C9) small molecule antagonists: luciferase reporter qHTS assay (AID 1671198); note: nearly all actives have a fitted effect of over 50% in size; note: potency is the fitted concentration of half-maximal effect
# Cytochrome P450 2C9 (Homo sapiens), sequence (P11712 whole entry, looked up): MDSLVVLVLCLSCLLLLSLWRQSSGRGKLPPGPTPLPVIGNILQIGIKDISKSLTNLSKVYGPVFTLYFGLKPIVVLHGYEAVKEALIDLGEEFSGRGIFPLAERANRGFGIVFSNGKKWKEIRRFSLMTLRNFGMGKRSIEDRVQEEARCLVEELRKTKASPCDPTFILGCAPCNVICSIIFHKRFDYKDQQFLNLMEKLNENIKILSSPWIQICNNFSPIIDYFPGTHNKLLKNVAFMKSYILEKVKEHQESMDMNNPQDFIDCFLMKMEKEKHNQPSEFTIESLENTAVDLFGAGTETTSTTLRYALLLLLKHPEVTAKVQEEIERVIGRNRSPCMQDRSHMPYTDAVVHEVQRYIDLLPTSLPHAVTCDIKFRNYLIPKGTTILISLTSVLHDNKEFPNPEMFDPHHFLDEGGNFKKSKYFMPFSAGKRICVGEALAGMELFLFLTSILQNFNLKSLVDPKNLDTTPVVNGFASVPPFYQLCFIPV
# Method in brief: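 CYP2C9 activity was measured with a P450-Glo proluciferin substrate. Enzyme–substrate mix was held with compound for 10 min at room temperature, then NADPH regeneration solution was added for 1 h at 37C. Luciferin product was read as luminescence.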
# [10] = biological target: Cytochrome P450 3A4 (Homo sapiens) (UniProt P08684); assay: Cytochrome P450 Family 3 Subfamily A Member 4 (CYP3A4) small molecule antagonists: luciferase reporter qHTS assay (AID 1671201); note: series mostly up to about 120 µM; nearly all actives have a fitted effect of over 50% in size
# Cytochrome P450 3A4 (Homo sapiens), sequence (P08684 whole entry, looked up): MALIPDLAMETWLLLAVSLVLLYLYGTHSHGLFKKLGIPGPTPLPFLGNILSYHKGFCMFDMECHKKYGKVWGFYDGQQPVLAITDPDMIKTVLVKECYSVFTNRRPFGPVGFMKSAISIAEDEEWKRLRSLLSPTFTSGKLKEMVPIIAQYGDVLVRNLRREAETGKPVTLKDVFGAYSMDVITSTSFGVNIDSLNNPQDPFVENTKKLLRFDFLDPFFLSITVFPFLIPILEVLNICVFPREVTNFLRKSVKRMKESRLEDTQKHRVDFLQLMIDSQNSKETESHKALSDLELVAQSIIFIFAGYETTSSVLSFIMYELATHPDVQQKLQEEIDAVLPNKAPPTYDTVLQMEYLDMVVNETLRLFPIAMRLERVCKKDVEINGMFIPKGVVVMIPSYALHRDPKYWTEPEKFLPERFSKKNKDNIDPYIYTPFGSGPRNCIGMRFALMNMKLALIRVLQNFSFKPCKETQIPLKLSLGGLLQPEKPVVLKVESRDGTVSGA
# Method in brief: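 Relative luminescence units after 20 min with luciferin detection reagent served as read-out. Beforehand, CYP3A4 turned over a proluciferin substrate for 1 h at room temperature with NADPH regeneration, following 10 min compound preincubation.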
# [11] = Caspase-3/7 induction in CHO-K1 cells by small molecules, qHTS assay (AID 1346980); note: nearly all actives have a fitted effect of over 15% in size
# Method in brief: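 Wild-type cells were seeded at 1,500 per well and settled 5 hr at 37 C, 5% CO2, then exposed to DMSO-dissolved compounds for 17 hr. Caspase-Glo 3/7 reagent was added, and luminescence was read after 30min at room temperature.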
# [12] = biological target: Acetylcholinesterase (Homo sapiens) (UniProt P22303); assay: Acetylcholinesterase (AChE) small molecule antagonists: colormetric cell-based qHTS assay (AID 1347395; calls by dose curve; note: nearly all actives have a fitted effect of over 30% in size; note: potency is the fitted concentration of half-maximal effect)
# Method in brief: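 Homogeneous whole-cell format. SH-SY5Y cells seeded overnight, dosed with compound (30 min, 37 C, 5% CO2), then given DTNB/acetylthiocholine cocktail for 90 min at 37 C; colorimetric signal.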
# [13] = biological target: Cytochrome P450 2D6 (Homo sapiens) (UniProt P10635); assay: Cytochrome P450 Family 2 Subfamily D Member 6 (CYP2D6) small molecule antagonists: luciferase reporter qHTS assay (AID 1671196); note: nearly all actives have a fitted effect of over 50% in size; note: potency is the fitted concentration of half-maximal effect
# Cytochrome P450 2D6 (Homo sapiens), sequence (P10635 whole entry, looked up): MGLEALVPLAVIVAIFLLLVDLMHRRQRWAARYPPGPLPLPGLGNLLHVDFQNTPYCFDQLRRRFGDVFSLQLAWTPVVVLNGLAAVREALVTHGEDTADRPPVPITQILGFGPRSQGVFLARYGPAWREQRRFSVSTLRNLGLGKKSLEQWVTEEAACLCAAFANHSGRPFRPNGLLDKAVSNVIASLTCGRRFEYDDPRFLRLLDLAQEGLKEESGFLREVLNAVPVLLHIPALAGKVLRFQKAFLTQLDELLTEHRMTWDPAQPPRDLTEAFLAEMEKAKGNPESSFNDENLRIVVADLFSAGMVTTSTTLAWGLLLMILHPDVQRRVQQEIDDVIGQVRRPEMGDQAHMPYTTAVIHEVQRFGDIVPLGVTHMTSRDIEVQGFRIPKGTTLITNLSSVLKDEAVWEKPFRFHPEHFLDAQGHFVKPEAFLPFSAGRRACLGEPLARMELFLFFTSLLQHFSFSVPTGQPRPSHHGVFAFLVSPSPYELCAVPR
# Method in brief: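 Chemicals tested for interference with CYP2D6 activity; proluciferin substrate, NADPH regeneration, 1 h at room temperature, luminescent detection.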
# [14] = biological target: Cytochrome P450 1A2 (Homo sapiens) (UniProt P05177); assay: Cytochrome P450 Family 1 Subfamily A Member 2 (CYP1A2) small molecule antagonists: luciferase reporter qHTS assay (AID 1671199); note: nearly all actives have a fitted effect of over 50% in size; note: potency is the fitted concentration of half-maximal effect
# Cytochrome P450 1A2 (Homo sapiens), sequence (P05177 whole entry, looked up): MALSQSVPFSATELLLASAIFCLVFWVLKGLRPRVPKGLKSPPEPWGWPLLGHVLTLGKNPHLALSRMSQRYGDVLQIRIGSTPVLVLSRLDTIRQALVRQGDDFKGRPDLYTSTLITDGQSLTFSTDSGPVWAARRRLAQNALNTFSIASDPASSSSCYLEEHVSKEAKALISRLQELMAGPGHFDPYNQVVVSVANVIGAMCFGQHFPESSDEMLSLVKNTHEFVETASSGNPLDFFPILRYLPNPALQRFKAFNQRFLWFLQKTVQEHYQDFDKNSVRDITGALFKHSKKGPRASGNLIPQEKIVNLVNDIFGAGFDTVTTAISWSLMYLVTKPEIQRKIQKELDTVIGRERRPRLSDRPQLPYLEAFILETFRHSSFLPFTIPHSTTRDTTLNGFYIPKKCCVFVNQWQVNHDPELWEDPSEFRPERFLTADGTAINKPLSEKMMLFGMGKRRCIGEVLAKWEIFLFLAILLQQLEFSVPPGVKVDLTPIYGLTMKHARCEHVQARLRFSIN
# Method in brief: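 Read-out is luminescence from luciferin detection reagent (20 min) proportional to CYP1A2 activity; compounds in DMSO preincubated 10 min with enzyme and proluciferin substrate, then NADPH regeneration solution, 1 h, room temperature.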
# [15] = biological target: Voltage-gated inwardly rectifying potassium channel KCNH2 (Homo sapiens) (UniProt Q12809); assay: Human Ether-a-go-go-Related Gene (hERG) channel small molecule antagonists: fluorescence cell-based qHTS assay (AID 1671200)
# Voltage-gated inwardly rectifying potassium channel KCNH2 (Homo sapiens), sequence (Q12809 whole entry, looked up): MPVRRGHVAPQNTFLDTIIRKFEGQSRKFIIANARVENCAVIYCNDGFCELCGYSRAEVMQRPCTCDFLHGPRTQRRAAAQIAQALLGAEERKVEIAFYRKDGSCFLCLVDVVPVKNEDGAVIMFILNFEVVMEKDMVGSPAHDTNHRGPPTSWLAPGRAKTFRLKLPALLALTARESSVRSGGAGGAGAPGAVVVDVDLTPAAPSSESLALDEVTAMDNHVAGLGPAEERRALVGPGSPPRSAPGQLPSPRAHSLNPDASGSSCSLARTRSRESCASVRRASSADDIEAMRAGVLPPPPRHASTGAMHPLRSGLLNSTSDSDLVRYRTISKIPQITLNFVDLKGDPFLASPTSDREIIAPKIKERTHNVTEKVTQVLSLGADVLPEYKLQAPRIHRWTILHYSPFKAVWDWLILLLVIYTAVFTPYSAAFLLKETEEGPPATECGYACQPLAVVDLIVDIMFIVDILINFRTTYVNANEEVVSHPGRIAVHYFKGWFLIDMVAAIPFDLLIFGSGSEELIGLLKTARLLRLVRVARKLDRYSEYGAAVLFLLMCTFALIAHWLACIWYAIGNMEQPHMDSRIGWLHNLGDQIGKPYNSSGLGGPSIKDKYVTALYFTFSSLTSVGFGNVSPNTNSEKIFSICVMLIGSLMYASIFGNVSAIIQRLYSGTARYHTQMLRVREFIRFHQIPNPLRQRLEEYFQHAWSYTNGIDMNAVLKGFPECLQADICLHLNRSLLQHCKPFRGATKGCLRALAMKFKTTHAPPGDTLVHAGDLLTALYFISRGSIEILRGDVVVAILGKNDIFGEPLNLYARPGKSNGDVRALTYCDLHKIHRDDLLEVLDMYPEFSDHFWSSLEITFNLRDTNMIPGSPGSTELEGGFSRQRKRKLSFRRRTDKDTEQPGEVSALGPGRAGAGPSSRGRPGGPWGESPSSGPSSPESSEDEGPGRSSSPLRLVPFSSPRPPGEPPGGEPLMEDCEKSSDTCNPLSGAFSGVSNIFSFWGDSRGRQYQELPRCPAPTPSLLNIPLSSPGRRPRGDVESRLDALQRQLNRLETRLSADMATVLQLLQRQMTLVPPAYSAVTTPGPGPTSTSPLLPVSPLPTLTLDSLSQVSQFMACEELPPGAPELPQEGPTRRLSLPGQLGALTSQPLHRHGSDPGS
# Method in brief: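 Thallium served as the potassium surrogate; its influx into dye-loaded U2OS cells carrying the channel was measured by fluorescence over 2 min.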
# [16] = biological target: Nuclear receptor subfamily 1 group I member 2 (Homo sapiens) (UniProt O75469); assay: CYP3A4 induction through human pregnane X receptor (PXR) by small molecules, qHTS assay (AID 1346984); note: nearly all actives have a fitted effect of over 40% in size
# Method in brief: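 After 24 h at 37C with compound, DPX-2 cells (HepG2, co-transfected PXR response element and CYP3A4 promoter-luciferase) got 3uM final P450-Glo Luciferin-IPA for 3 h; One-Glo luminescence followed.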
# [17] = biological target: Nuclear receptor subfamily 1 group I member 2 (Rattus norvegicus) (UniProt Q9R1A7); assay: Rat pregnane X receptor (rPXR) activation by small molecules, qHTS assay (AID 1346983); settings: rPXR luciferase reporter cells, One-Glo luminescence, 24 h; active compounds read high; note: nearly all actives have a fitted effect of over 20% in size
# Method in brief: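 Cell-based rPXR luciferase reporter assay, 2,000 cells per well, rested 5hr at 37 C before compound addition in DMSO, then 24 hr at 37 C. One-Glo reagent was added and luminescence read after 30 min at room temperature.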
# [18] = biological target: Nuclear receptor subfamily 1 group I member 2 (Homo sapiens) (UniProt O75469); assay: Human pregnane X receptor (PXR) activation by small molecules, qHTS assay (AID 1346985); note: nearly all actives have a fitted effect of over 40% in size
# Method in brief: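 DPX-2 cells (HepG2 co-transfected with a PXR response element and a CYP3A4-promoter luciferase construct) were seeded at 2,000 per well, rested 5 hr at 37C, then exposed to DMSO-dissolved compounds for 24 hr. Activation was read as luciferase luminescence.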
SMILES,outcome [1],Potency [2],Potency [3],Potency [4],Potency [5],Potency [6],Potency [7],Potency [8],Potency [9],Potency [10],outcome [11],Potency [12],Potency [13],Potency [14],Potency [15],Potency [16],max activation [17] [%],Potency [18]
C1CN2CCC1CC2,inactive,inactive,inactive,inactive,inactive,inactive,inactive,43.6 µM (active),inactive,inactive,–,–,–,–,–,–,–,–
CON(C)C(=O)Nc1ccc(Br)c(Cl)c1,inactive,–,inactive,27.3 µM (active),inactive,inactive,inactive,28.3 µM (active),63.3 µM (active),–,inactive,inactive,inactive,1.78 µM (active),inactive,–,–,–
CN(C)CCc1c[nH]c2cccc(OP(=O)(O)O)c12,inactive,inactive,inactive,inactive,–,inactive,inactive,inactive,inactive,inactive,–,inactive,inactive,inactive,inactive,–,–,–
CC(C)(C)NC[C@H](O)c1ccc(O)cc1Cl,–,inactive,inactive,inactive,inactive,inactive,inactive,inactive,inactive,inactive,inactive,inactive,30.9 µM (active),inactive,inactive,–,–,–
NCCOS(=O)(=O)O,inactive,inactive,inactive,inactive,–,inactive,inactive,inactive,inactive,inactive,–,inactive,inactive,inactive,inactive,–,–,–
CCCCCCCCSC(=O)Oc1cc(Cl)nnc1-c1ccccc1,inactive,–,inactive,–,–,inactive,inactive,–,35.6 µM (active),inactive,inactive,inactive,inactive,–,inactive,–,–,–
CCCCCCCC(=O)Cl,inactive,49 µM (active),inactive,61.6 µM (active),–,inactive,inactive,40.3 µM (active),–,inactive,–,–,inactive,inactive,inactive,–,–,–
CC(O)CCl (stereo unspecified),–,inactive,inactive,inactive,inactive,inactive,inactive,inactive,inactive,inactive,inactive,inactive,inactive,–,–,–,–,–
O=c1[nH]c2ccccc2o1,inactive,inactive,inactive,–,inactive,inactive,inactive,–,inactive,inactive,–,inactive,–,–,inactive,–,–,–
CCOC(=O)c1ncn2c1CN(C)C(=O)c1c(I)cccc1-2,inactive,inactive,inactive,inactive,inactive,inactive,inactive,–,–,inactive,–,–,–,inactive,inactive,–,–,–
CNC(=O)Oc1cc(C)c(N(C)C)c(C)c1,inactive,–,inactive,30.6 µM (active),2.25 µM (active),797 nM (active),12.6 µM (active),79.7 µM (active),inactive,inactive,inactive,2.52 µM (active),–,10 µM (active),inactive,–,–,–
CCN[C@H](C)Cc1cccc(C(F)(F)F)c1,–,inactive,inactive,inactive,inactive,inactive,inactive,inactive,inactive,inactive,inactive,inactive,2.24 µM (active),–,inactive,–,–,–
C=C1C[C@@H]2[C@H](CC[C@]3(C)C(=O)CC[C@@H]23)[C@@]2(C)C=CC(=O)C=C12,inactive,–,inactive,26.6 µM (active),inactive,inactive,inactive,4.36 µM (active),–,inactive,inactive,inactive,–,inactive,inactive,inactive,–,–
CCN[C@@H](C)Cc1cccc(C(F)(F)F)c1,inactive,inactive,inactive,–,–,inactive,inactive,inactive,inactive,inactive,–,inactive,2.45 µM (active),–,–,–,–,–
Cn1c(CCCC(=O)O)nc2cc(N(CCCl)CCCl)ccc21,inactive,–,inactive,inactive,–,inactive,inactive,inactive,inactive,inactive,inactive,inactive,inactive,inactive,inactive,inactive,-0.144,inactive
C#CC(C)(C)O,inactive,inactive,inactive,–,inactive,inactive,inactive,inactive,inactive,inactive,–,inactive,inactive,–,inactive,–,–,–
CC(=O)CN(CC(C)=O)N=O,inactive,inactive,inactive,inactive,inactive,inactive,inactive,inactive,inactive,inactive,–,inactive,inactive,–,–,–,–,–
O=c1[nH]oc2c1CCNC2,inactive,–,inactive,–,inactive,–,inactive,inactive,inactive,inactive,inactive,inactive,inactive,inactive,inactive,–,–,–
c1cncc([C@@H]2CCCCN2)c1,inactive,–,inactive,21.7 µM (active),inactive,inactive,inactive,39.9 µM (active),–,–,–,inactive,–,–,inactive,–,–,–
